# ± gives the standard deviation.
# Columns and labels:
# Conditions in all cases: modulator concentration 10 µM
# [1] = test system: RAW-Dual (murine macrophage reporter line); assay: NF-kB reporter (SEAP) activity fold change vs agonist alone; higher = enhanced NF-kB activity
# How it was run: (§1)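 Compound reached 10 μM final in each well by pin transfer, onto RAW-Dual murine macrophage reporter cells seeded at 50 000 per well in 384-well plates. After 1 hour at 37 °C, the cells were stimulated overnight with a PRR agonist. SEAP in the supernatant was read with QUANTI-Blue at 620 nm absorbance for NF-κB, and Lucia luciferase was read with QUANTI-Luc luminescence for IRF. Each signal was turned into fold change against the mean agonist-only control on the same plate, and two replicate plates were averaged with propagated errors.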
# [2] = test system: RAW-Dual (murine macrophage reporter line); assay: IRF reporter (Lucia luciferase) activity fold change vs agonist alone; higher = enhanced IRF activity
# How it was run: as §1
# [3] = test system: RAW-Dual (murine macrophage reporter line); assay: viability score (confluency relative to resting cells, overnight) (fraction); higher = more viable, active = viable (0.7 or more)
# How it was run: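 In 384-well plates, RAW-Dual macrophages received compound at a final 10 μM overnight. Two confluency masks were then made with IncuCyte software from IncuCyte images of all imaged wells. The viability score is defined as confluency relative to resting cells. Passing the cutoff required both masks to lie above 70% of resting cells.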
# [4] = agonist: CpG ODN 1826 0.5 ug/mL
SMILES,"NF-kB reporter [1, 4]",NF-kB reporter ([1]; agonist: LPS 0.1 ug/mL),NF-kB reporter ([1]; agonist: MPLA […]),IRF reporter ([2]; agonist: 3'3'-cGAMP 10 ug/mL),IRF reporter ([2]; agonist: LPS 0.1 ug/mL),IRF reporter ([2]; agonist: MPLA […]),viability score [3]
COc1ccccc1Cn1c(SC)nc2c(-c3ccccc3)c[nH]c2c1=O,1.51 ± 0.064,0.889 ± 0.11,0.997 ± 0.053,0.114 ± 0.0059,1.05 ± 0.19,1.41 ± 0.36,0.948 (active)
C=CCN1C(=O)C(=C2C(=O)N(Cc3ccccc3F)c3ccccc32)SC1=S,1.09 ± 0.1,1.02 ± 0.079,1.01 ± 0.062,0.904 ± 0.039,1.37 ± 0.18,1.13 ± 0.19,1.01 (active)
CCOC(=O)C(CCc1ccccc1)NC(C)C(=O)N1C(C(=O)O)CC2CCCCC21 (configuration not stated),0.994 ± 0.11,0.925 ± 0.068,1.08 ± 0.1,0.953 ± 0.045,1.24 ± 0.2,1.27 ± 0.29,1.05 (active)
O=S(=O)(Nc1nc2ccccc2n2nnnc12)c1ccc(F)cc1,1.01 ± 0.1,1.03 ± 0.068,0.934 ± 0.067,0.865 ± 0.021,1.21 ± 0.15,0.964 ± 0.25,1.01 (active)
Brc1ccc2ncnc(N3CCOCC3)c2c1,1.17 ± 0.097,1.39 ± 0.098,1.13 ± 0.05,0.357 ± 0.087,0.515 ± 0.039,0.592 ± 0.084,1 (active)
COc1ccc(OC)c(-c2csc(NC(=O)C3CC3)n2)c1,1.11 ± 0.068,0.972 ± 0.08,1 ± 0.034,0.935 ± 0.043,1.01 ± 0.061,1.13 ± 0.12,0.994 (active)
COc1cc(C=C2NC(=O)NC2=O)cc(I)c1OCc1ccccc1,0.986 ± 0.082,1.09 ± 0.066,0.93 ± 0.098,1.05 ± 0.025,1.37 ± 0.15,1.12 ± 0.23,1.01 (active)
NC(=O)CSc1nc(O)cc(=O)n1-c1ccccc1F,0.987 ± 0.16,1.06 ± 0.088,1.09 ± 0.11,0.978 ± 0.048,1.39 ± 0.26,1.23 ± 0.13,1.01 (active)
CCOC(=O)C1=C(C)N(CC(C)C)C(=O)C1=Cc1cccc(Br)c1,1.05 ± 0.11,1.04 ± 0.069,0.869 ± 0.051,0.909 ± 0.03,0.963 ± 0.082,1.19 ± 0.2,0.992 (active)
CNCCCN1c2ccccc2CCc2ccccc21.Cl,0.462 ± 0.11,1.14 ± 0.11,1.54 ± 0.1,0.45 ± 0.017,1.46 ± 0.2,1.88 ± 0.19,0.951 (active)
Cc1ccc(S(=O)(=O)c2ccc(O)c(O)c2)cc1,0.932 ± 0.074,1.02 ± 0.095,1.03 ± 0.086,0.599 ± 0.036,1.31 ± 0.096,1.08 ± 0.12,0.987 (active)

# — the supplement of paper PMC10646978
